These results are taken from PubChem BioAssay.

Activity calls are given as the source filed them.

Test [1] is described as follows: binders of probe aFSTL3 on microarray, primary screen, stem cell growth factor project, biochemical, small-molecule microarray, fluorescence 635/667 (AID 1064).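 Also: measures binding of the biotinylated anti-FSTL3 antibody to printed compounds.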 Conditions: higher = more signal.
A short description of test [2]: binders from COS7 lysate, DM2A8 probe, primary screen, torsin A project, cell lysate, small-molecule microarray, fluorescence 635/667 (AID 1065). Conditions: higher = more signal, COS7 lysate expressing mutant human TOR1A.
Test [3] in a line: binders of probe aFGF2 on microarray, primary screen, stem cell growth factor project, biochemical, small-molecule microarray, fluorescence 635/667 (AID 1067).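 Also: measures binding of biotinylated aFGF2 protein to printed compounds on slides; z-score merges feature fluorescence and signal-to-noise across triplicate slides.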 To be noted: higher = more signal.
Test [4] can be described thus: binders of probe aFGF10 on microarray, primary screen, stem cell growth factor project, biochemical, small-molecule microarray, fluorescence 635/667 (AID 1071).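 Also: score merges 667 nm spot intensity and signal to noise from triplicate slides.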 To be noted: higher = more signal.
Test [5] deals with Neurogenic locus notch homolog protein 2 (Homo sapiens) (UniProt Q04721). Briefly: Notch2 binders on small-molecule microarrays, primary screen, biochemical, small-molecule microarray, 635 nm fluorescence, stem cell growth factors (AID 1073). To be noted: Notch2 binding, higher = more signal.
Chain of Neurogenic locus notch homolog protein 2 (Homo sapiens) (Q04721 whole entry, looked up, canonical isoform): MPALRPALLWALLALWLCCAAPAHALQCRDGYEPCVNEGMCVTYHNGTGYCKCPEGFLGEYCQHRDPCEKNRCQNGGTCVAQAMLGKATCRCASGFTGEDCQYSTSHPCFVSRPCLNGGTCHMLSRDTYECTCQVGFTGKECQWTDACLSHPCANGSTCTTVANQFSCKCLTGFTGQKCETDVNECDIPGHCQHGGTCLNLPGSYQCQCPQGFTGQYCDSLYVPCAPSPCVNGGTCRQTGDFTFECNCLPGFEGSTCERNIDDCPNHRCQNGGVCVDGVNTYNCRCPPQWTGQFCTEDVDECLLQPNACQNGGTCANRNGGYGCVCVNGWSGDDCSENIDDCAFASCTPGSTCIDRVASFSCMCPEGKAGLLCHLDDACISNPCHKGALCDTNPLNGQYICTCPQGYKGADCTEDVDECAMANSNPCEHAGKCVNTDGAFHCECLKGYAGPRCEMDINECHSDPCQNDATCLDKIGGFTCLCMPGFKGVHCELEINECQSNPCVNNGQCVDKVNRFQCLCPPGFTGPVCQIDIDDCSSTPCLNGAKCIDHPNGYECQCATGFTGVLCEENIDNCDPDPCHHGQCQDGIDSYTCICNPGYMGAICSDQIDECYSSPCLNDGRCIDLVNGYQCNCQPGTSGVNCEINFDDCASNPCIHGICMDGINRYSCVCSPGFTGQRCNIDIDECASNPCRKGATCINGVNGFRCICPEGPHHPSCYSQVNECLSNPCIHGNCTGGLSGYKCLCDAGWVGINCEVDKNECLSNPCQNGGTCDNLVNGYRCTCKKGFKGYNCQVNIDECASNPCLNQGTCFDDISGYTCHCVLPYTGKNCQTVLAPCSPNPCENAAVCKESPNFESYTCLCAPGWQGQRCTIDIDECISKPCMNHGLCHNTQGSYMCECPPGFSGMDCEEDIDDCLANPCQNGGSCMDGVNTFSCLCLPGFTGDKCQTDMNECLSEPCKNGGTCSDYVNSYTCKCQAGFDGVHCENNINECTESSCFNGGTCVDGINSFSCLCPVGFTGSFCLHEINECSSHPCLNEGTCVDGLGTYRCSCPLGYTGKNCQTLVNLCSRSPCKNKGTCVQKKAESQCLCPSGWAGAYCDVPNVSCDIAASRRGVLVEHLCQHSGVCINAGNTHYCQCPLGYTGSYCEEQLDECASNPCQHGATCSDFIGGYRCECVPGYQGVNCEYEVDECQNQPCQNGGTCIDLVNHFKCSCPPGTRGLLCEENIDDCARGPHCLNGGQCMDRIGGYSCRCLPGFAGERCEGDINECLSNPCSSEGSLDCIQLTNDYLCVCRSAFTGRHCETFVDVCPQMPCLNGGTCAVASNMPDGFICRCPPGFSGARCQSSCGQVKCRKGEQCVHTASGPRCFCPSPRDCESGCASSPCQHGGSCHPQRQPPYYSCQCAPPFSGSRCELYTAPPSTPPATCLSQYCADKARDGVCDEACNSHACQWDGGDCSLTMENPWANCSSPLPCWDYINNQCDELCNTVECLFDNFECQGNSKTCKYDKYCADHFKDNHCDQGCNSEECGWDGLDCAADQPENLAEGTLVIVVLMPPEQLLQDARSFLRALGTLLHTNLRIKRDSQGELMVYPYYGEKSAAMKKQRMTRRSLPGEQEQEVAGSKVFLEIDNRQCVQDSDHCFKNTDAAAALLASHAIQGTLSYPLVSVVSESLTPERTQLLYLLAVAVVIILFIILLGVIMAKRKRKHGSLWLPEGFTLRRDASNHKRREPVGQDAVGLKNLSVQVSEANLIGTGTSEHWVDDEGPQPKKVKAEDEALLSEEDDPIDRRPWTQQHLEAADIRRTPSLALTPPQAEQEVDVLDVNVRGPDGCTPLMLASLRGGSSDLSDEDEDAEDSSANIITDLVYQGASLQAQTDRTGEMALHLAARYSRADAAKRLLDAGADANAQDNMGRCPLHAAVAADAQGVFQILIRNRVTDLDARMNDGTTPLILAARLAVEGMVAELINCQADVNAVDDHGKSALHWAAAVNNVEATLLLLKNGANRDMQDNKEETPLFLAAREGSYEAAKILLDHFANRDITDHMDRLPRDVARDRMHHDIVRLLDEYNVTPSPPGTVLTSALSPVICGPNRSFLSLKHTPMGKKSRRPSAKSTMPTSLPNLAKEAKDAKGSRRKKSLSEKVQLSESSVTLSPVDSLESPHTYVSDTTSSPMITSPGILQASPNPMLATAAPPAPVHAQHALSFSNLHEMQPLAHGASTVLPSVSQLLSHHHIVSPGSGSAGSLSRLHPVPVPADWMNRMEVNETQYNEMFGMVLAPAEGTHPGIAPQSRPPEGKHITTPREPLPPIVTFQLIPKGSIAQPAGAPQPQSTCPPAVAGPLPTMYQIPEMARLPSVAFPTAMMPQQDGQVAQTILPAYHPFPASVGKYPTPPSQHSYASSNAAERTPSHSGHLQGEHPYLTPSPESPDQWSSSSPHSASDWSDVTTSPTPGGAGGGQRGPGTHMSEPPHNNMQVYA
For test [6], the target named is Pro-neuregulin-1, membrane-bound isoform (Homo sapiens) (UniProt Q02297). Briefly: NRG1 binders on small-molecule microarrays, primary screen, psychiatric disease protein project, biochemical, small-molecule microarray, fluorescence 635/667 (AID 1075).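 Also: score combines 667 nm spot fluorescence with signal to noise.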 Conditions: NRG1 binding, 635 nm fluorescence, higher = more signal.
Chain of Pro-neuregulin-1, membrane-bound isoform (Homo sapiens) (Q02297 whole entry, looked up, the tested form may be a part, canonical isoform): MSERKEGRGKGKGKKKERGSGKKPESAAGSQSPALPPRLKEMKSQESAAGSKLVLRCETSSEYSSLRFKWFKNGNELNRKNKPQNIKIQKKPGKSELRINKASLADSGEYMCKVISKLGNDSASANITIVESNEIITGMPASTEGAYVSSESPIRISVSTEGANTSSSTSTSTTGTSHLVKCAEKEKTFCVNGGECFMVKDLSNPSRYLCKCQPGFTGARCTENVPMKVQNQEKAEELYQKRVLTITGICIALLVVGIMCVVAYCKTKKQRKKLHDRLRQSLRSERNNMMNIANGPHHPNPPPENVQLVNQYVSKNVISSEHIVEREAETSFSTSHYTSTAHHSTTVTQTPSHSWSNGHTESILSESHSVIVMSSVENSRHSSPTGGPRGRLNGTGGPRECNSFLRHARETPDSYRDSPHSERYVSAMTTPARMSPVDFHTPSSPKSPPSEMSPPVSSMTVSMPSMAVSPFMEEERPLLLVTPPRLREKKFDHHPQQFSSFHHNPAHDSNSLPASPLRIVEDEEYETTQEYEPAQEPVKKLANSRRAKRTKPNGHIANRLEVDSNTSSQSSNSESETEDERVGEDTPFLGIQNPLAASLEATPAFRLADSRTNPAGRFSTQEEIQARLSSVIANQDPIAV
Test [7] deals with Neuregulin-1 EGF-like domain. In words: binders of neuregulin-1 EGF-like domain, primary screen, biochemical, small-molecule microarray, 635 nm fluorescence (AID 1081).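 Also: binding of the protein to compounds printed on small-molecule microarray slides.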 To be noted: small-molecule microarray binding, higher = more signal.
Test [8] is described as follows: FRG1 promoter luciferase signal modulators, primary screen, FRG1 inhibition for FSHD, cell-based, C2C12 myotubes, firefly/Renilla luciferase, luminescence (AID 1084). Conditions: higher = more signal, called active from +8 up or from −8 down.
Test [9] can be described thus: binders of probe aFST on microarray, primary screen, stem cell growth factor project, biochemical, small-molecule microarray, fluorescence 635/667 (AID 1086).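 Also: score merges 667 nm fluorescence with signal-to-noise of each printed compound spot.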 Conditions: higher = more signal.
The nature of test [10]: binders of probe aHhip on microarray, primary screen, stem cell growth factor project, biochemical, small-molecule microarray, fluorescence 635/667 (AID 1087).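 Also: score merges spot fluorescence at 667nm with spot signal to noise ratio.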 To be noted: higher = more signal.
Test [11] deals with PRMT1 (protein arginine N-methyltransferase 1). Briefly: PRMT1 binders on small-molecule microarrays, primary screen, biochemical, small-molecule microarray, 635 nm fluorescence (AID 1088).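 Also: binding of Prmt1 protein to compounds spotted on small-molecule microarray slides.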 Conditions: small-molecule microarray binding, higher = more signal.
Test [12] is described as follows: yeast growth modulation, basal conditions, primary screen, YJM789 clinical isolate, OD600, 24 h (AID 1089).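 Also: growth of clinical yeast isolate S. cerevisiae YJM 789 seeded 1000 cells per well; test concentration not given here.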 Conditions: S. cerevisiae YJM789 growth, higher = more signal, called active from +8 up or from −8 down.
Test [13] in a line: fission yeast growth modulation, primary screen, strain 972, OD600, 24 h, no modulator (AID 1090).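 Also: basal condition with compound alone and no growth modifier present; test concentration not given here.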 To be noted: S. pombe 972 growth, higher = more signal, called active from +8 up or from −8 down.
Test [14] is described as follows: S. cerevisiae growth modulation with rapamycin, primary screen, strain BY4716, OD600, 96 h (AID 1091). Also: test concentration not given here. To be noted: higher = more signal, called active from +8 up or from −8 down.
Test [15] concerns the target Torsin-1A-interacting protein 2 (Homo sapiens) (UniProt Q8NFQ8). In words: LULL1 binders on small-molecule microarray, primary screen, cell lysate, human LULL1 lysate, 635/667 nm fluorescence (AID 1092).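 Also: probe is lysate of COS7 cells overexpressing human LULL1; score merges per-feature 667 nm fluorescence with signal-to-noise.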 To be noted: hLULL1 lysate binding, 635 nm fluorescence, higher = more signal.
The nature of test [16]: E. coli growth modulation, two-sided OD650, primary screen, E. coli filamentation project, strain DRC41, 24 h (AID 1093).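 Also: MC1000 strain lacking acrAB efflux and sulA so SOS filamentation is blocked; test concentration not given here.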 Conditions: OD650, 24 h, higher = more signal, called active from +8 up or from −8 down.
The nature of test [17]: small-molecule microarray binders of probe aLefty2, primary screen, biochemical, biotinylated probe, 635/667 nm fluorescence (AID 1094).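 Also: score merges spot fluorescence near 667 nm with spot signal-to-noise ratio.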 To be noted: higher = more signal.
Test [18] deals with Noggin (protein binding on small-molecule microarray). Briefly: Noggin binders on small-molecule microarray, primary screen, biochemical, 635/667 nm fluorescence (AID 1095).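 Also: score merges 667 nm feature fluorescence with signal to noise over triplicate slides.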 Conditions: 635 nm fluorescence, higher = more signal.
For test [19], the target named is Neurogenic locus notch homolog protein 3 (Homo sapiens) (UniProt Q9UM47). In words: NOTCH3 binders on small-molecule microarray, primary screen, biochemical, 635/667 nm fluorescence (AID 1096). Conditions: NOTCH3 binding, 635 nm fluorescence, higher = more signal.
A short description of test [20]: small-molecule microarray binders of probe aEGFR, primary screen, biochemical, biotinylated probe, 635/667 nm fluorescence (AID 1097).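 Also: probe is a biotinylated anti-EGFR antibody binding compounds printed on slides; score combines fluorescence near 667 nm and signal to noise of each spot.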 Conditions: higher = more signal.

Chain of Torsin-1A-interacting protein 2 (Homo sapiens) (Q8NFQ8 whole entry, looked up): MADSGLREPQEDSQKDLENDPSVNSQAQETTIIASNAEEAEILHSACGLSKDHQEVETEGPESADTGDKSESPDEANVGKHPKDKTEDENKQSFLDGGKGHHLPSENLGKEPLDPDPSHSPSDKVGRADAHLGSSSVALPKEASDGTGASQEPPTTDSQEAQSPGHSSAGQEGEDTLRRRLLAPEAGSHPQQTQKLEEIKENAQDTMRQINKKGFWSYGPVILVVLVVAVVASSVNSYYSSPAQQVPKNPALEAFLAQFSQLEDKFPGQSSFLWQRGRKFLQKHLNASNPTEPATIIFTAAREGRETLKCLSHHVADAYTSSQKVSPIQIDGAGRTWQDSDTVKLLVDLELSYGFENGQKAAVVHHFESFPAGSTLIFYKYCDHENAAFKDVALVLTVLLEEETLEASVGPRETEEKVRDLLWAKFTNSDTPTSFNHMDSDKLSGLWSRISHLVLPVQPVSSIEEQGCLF

Turning to `O=C1N(Cc2ccccc2)c2ccccc2[C@@H]2OC(c3ccc(OCCCO)cc3)=N[C@]12CCS(=O)(=O)c1ccccc1`, the composite z-score in test [1] is 0.625; in [2], 0.206; in [3], 0.0111; in test [4], -0.23; in test [5], 0.888; in [6], 1.03. Besides, the composite z-score in test [7] was 1.28; in test [9], 1.15; in test [10], -0.253; in test [11], 1.5; in test [15], 2.98; in test [17], 0.169. The values for the composite z-score in [18], in test [19] and in test [20] were 1.11, 0.783 and 0.0248, respectively. The z-score in test [8] is -2.27 (inactive); in [12], 0.805 (inactive); in test [13] it was 1.11 (inactive); in test [14], 7.05 (inactive); in test [16] it was 0.0515 (inactive).
Consider `Cc1ccc(S[C@]2(C(=O)NC3CC3)CC(=O)N(Cc3ccccc3)[C@@H]2c2ccc(CO)cc2I)cc1`, for which the composite z-score in test [1] is 0.433; in [2], -0.703; in test [3], -0.146; in test [4], 0.333; in test [5], -0.823; in test [6] it was 1.23. Moreover, the composite z-score is 0.966 in test [7]; -0.73 in [9]; -0.0047 in test [10]; 1.23 in test [11]; 2.35 in test [15]; -0.012 in [17]. Also, the values for the composite z-score in [18], in [19] and in [20] were -0.809, -0.738 and -0.286, respectively. Also, the z-score in test [8] was -2.74 (inactive); in test [12], 0.0136 (inactive); in test [13], -3.59 (inactive); in [14], 0.0377 (inactive); in test [16], 0.45 (inactive).
Take `COCCCNC(=O)[C@@H]1c2ccccc2C(=O)N(Cc2ccccc2Cl)[C@H]1c1ccc(CO)cc1`: the composite z-score was 0.189 in test [1]; -0.0402 in [2]; -0.117 in test [3]; -0.247 in [4]; 0.161 in test [5]; 0.379 in test [6]. Also, the composite z-score in test [7] is 1.48; in test [9], 0.465; in [10], -0.0237; in [11] it was 1.53; in [15], 2.26; in test [17], -0.101. The composite z-score in [18] was 0.522; in [19], 0.388; in test [20], -0.13. The z-score in test [8] was -1.76 (inactive); in test [12], -0.103 (inactive); in test [13] it was -0.329 (inactive); in [14], -0.59 (inactive); in [16], 2.55 (inactive).
Take `CCCC[C@H]1OB(O)C[C@H]2C1=C(COC)C[C@H]1C(=O)N(C)C(=O)[C@H]12`: the composite z-score in test [1] is -0.441; in test [2] it was 0.49; in [3] it was -0.144; in test [4] it was 0.18; in test [5] it was 0.364; in test [6], -0.149. Also, the composite z-score in test [7] was 0.6; in [9], 0.106; in [10], -0.15; in test [11] it was -0.15; in test [15] it was 0.0079; in test [17], -0.157. Further, the values for the composite z-score in test [18], in test [19] and in [20] were 1.08, 0.769 and -0.139, respectively. In addition, the z-score was 0.0329 (inactive) in test [8]; -0.937 (inactive) in test [12]; -0.775 (inactive) in test [13]; -0.635 (inactive) in test [14]; -0.908 (inactive) in [16].
For `CCCCCN1CC=CC23O[C@@H]4/C=C\CCC(C)OC(=O)C4[C@H]2C(=O)N(C(C)CO)[C@@H]3C1=O` (stereo not given in full), the composite z-score was -0.411 in test [1]; -1.14 in test [2]; -0.164 in test [3]; -0.043 in test [4]; -0.602 in test [5]; 0.946 in test [6]. The composite z-score in [7] is 0.38; in [9], -0.258; in test [10], -0.268; in test [11] it was 1.09; in test [15], 2.37; in test [17] it was -0.238. Moreover, the composite z-score is 0.0805 in test [18], 0.385 in [19] and -0.168 in test [20]. The z-score was -1.32 (inactive) in [8]; 0.255 (inactive) in test [12]; 0.117 (inactive) in [13]; -0.562 (inactive) in [14]; 0.123 (inactive) in test [16].
